# Test results: ChEMBL document CHEMBL1961873, “Compounds: GSK PKIS; Assays: Nanosyn kinase panel” (2012)
# Legend:
# [1] = molecular target: T1, Inhibitor of nuclear factor kappa-B kinase subunit epsilon (Homo sapiens) (UniProt Q14164); conditions: at 1 µM;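 further: reported values are averaged percent inhibition figures against human IKKε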
# T1 sequence (whole entry): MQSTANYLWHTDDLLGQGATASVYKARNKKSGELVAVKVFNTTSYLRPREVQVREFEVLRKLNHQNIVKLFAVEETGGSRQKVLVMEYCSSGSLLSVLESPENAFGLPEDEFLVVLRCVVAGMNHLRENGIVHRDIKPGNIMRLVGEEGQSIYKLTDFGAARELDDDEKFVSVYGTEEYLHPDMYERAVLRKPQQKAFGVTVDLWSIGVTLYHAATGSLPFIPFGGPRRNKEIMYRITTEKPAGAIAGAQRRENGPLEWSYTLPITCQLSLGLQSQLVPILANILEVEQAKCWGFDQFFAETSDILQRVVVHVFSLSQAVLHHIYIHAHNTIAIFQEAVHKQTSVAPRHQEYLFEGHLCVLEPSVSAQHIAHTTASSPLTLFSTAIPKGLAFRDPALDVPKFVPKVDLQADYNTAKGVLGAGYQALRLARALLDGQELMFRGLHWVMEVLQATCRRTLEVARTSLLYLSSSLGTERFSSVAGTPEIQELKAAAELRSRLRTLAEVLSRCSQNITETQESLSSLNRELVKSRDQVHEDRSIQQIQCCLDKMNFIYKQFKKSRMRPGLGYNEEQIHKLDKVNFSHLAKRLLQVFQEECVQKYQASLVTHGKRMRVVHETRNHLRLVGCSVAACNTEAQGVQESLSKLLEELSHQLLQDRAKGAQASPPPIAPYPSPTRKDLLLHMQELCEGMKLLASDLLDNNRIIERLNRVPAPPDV
# [2] = molecular target: T2, Serine/threonine-protein kinase Nek1 (Homo sapiens) (UniProt Q96PY6); conditions: at 0.1 µM
# T2 sequence (whole entry): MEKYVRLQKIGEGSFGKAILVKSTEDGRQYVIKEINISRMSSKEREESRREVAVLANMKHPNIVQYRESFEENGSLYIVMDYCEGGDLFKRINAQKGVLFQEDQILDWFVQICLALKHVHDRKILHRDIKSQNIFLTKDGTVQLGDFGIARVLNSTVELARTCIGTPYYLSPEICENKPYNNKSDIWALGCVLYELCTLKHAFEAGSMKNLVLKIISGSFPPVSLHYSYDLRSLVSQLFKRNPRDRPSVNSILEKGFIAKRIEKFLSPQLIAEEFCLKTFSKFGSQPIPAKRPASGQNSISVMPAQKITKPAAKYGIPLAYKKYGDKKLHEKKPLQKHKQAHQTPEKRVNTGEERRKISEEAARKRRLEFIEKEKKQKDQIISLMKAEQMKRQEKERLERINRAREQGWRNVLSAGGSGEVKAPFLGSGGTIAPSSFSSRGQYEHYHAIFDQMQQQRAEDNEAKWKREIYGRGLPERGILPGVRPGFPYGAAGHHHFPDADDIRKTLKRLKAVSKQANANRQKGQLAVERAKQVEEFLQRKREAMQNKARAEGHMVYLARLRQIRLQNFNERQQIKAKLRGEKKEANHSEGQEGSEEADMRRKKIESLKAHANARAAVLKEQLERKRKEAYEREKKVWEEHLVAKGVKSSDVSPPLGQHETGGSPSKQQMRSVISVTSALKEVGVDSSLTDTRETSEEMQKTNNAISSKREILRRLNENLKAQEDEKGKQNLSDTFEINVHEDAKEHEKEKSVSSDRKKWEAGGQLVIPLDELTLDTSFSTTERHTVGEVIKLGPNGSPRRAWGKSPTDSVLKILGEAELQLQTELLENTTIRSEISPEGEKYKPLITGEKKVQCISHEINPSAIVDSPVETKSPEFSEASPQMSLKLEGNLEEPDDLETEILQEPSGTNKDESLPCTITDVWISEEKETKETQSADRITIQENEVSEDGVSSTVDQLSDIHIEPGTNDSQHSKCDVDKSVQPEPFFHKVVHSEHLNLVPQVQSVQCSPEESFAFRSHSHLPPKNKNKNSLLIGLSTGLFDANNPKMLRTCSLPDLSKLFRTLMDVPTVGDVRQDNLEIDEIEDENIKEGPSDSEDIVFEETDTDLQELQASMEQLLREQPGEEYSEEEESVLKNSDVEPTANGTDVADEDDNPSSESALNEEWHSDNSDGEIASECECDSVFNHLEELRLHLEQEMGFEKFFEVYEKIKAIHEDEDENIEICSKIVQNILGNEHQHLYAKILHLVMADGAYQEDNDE
# [3] = molecular target: T2, Serine/threonine-protein kinase Nek1 (Homo sapiens); conditions: at 1 µM
# [4] = molecular target: T3, Serine/threonine-protein kinase Nek2 (Homo sapiens) (UniProt P51955); conditions: at 0.1 µM
# T3 sequence (whole entry): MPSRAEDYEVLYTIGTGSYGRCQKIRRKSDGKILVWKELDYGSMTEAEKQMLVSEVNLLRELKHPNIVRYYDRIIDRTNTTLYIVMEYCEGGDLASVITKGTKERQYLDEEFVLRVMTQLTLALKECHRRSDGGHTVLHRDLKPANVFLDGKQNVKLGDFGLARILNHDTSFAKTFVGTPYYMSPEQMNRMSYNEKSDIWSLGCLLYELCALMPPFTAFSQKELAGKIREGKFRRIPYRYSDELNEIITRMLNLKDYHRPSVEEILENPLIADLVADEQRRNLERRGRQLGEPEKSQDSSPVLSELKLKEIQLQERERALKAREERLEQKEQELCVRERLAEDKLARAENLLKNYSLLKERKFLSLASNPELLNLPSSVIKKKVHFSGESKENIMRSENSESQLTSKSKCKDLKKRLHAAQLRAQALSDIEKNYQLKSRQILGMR
# [5] = molecular target: T3, Serine/threonine-protein kinase Nek2 (Homo sapiens); conditions: at 1 µM
# [6] = molecular target: Serine/threonine-protein kinase Nek6 (Homo sapiens) (UniProt Q9HC98); conditions: at 0.1 µM
# Sequence of Serine/threonine-protein kinase Nek6 (Homo sapiens) (Q9HC98 whole entry): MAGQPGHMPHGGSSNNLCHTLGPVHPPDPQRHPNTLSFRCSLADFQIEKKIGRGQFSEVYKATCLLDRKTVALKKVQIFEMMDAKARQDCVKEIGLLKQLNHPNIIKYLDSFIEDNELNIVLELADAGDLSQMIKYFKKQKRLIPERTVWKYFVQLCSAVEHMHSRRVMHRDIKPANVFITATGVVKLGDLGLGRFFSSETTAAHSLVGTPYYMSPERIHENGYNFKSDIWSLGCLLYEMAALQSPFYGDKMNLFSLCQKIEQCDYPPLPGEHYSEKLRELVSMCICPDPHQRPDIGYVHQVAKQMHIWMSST
# [7] = molecular target: Serine/threonine-protein kinase Nek6 (Homo sapiens) (UniProt Q9HC98); conditions: at 1 µM
# [8] = molecular target: Serine/threonine-protein kinase Nek7 (Homo sapiens) (UniProt Q8TDX7); conditions: at 0.1 µM
# Sequence of Serine/threonine-protein kinase Nek7 (Homo sapiens) (Q8TDX7 whole entry, looked up): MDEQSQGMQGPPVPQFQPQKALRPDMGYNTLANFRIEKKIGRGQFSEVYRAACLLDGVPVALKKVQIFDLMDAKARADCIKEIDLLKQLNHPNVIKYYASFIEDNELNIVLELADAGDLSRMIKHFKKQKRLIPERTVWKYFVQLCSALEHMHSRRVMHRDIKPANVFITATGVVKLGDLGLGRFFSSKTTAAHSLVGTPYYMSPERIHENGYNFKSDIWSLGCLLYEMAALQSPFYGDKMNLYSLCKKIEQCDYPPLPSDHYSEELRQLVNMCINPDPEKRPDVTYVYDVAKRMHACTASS
# [9] = molecular target: Serine/threonine-protein kinase Nek7 (Homo sapiens) (UniProt Q8TDX7); conditions: at 1 µM
# [10] = molecular target: T4, Serine/threonine-protein kinase Nek9 (Homo sapiens) (UniProt Q8TD19); conditions: at 0.1 µM
# T4 sequence (whole entry): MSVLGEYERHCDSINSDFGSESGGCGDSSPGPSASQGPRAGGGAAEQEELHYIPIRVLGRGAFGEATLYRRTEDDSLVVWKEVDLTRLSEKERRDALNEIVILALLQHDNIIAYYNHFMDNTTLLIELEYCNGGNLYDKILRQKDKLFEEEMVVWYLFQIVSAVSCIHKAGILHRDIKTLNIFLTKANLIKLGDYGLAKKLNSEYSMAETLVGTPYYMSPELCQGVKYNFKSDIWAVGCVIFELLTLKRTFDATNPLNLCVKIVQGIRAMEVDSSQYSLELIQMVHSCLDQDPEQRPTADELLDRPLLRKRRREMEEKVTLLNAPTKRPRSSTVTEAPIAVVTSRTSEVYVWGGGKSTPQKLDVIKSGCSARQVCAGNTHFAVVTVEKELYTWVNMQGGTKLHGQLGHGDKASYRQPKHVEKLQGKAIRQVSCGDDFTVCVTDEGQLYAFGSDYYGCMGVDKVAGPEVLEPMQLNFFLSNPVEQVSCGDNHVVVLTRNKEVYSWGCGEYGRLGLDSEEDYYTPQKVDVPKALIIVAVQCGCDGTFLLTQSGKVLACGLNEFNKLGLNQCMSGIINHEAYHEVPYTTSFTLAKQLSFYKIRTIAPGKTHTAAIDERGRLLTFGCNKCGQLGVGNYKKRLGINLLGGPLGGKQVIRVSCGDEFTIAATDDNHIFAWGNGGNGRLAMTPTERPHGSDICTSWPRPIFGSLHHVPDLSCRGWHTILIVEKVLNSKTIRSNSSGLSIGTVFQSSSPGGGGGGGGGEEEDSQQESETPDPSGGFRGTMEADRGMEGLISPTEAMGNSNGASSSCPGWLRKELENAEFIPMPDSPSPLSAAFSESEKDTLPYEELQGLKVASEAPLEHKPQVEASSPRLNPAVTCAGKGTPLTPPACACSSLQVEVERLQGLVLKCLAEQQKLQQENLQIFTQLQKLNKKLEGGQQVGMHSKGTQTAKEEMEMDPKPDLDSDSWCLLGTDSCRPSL
# [11] = molecular target: T4, Serine/threonine-protein kinase Nek9 (Homo sapiens); conditions: at 1 µM
# [12] = molecular target: Serine/threonine-protein kinase PLK1 (Homo sapiens) (UniProt P53350); conditions: at 0.1 µM
# Sequence of Serine/threonine-protein kinase PLK1 (Homo sapiens) (P53350 whole entry): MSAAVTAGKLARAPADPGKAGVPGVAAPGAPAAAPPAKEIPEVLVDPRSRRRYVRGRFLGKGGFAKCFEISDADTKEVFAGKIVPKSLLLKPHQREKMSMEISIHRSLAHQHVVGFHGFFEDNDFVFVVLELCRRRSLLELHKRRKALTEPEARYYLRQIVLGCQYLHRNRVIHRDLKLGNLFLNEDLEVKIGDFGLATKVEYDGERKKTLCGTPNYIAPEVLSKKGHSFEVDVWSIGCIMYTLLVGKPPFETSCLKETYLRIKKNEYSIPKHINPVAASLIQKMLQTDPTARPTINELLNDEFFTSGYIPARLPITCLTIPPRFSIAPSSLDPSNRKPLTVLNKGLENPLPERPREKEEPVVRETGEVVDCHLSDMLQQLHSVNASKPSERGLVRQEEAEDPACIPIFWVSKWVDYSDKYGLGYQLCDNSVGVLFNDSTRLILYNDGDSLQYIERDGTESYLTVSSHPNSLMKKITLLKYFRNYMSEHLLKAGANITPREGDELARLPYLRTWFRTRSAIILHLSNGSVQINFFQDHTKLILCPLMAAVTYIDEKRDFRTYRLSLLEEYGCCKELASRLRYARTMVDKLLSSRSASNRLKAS
# [13] = molecular target: Serine/threonine-protein kinase PLK1 (Homo sapiens) (UniProt P53350); conditions: at 1 µM
# [14] = molecular target: T5, Dual specificity protein kinase TTK (Homo sapiens) (UniProt P33981); conditions: at 0.1 µM
# T5 sequence (whole entry): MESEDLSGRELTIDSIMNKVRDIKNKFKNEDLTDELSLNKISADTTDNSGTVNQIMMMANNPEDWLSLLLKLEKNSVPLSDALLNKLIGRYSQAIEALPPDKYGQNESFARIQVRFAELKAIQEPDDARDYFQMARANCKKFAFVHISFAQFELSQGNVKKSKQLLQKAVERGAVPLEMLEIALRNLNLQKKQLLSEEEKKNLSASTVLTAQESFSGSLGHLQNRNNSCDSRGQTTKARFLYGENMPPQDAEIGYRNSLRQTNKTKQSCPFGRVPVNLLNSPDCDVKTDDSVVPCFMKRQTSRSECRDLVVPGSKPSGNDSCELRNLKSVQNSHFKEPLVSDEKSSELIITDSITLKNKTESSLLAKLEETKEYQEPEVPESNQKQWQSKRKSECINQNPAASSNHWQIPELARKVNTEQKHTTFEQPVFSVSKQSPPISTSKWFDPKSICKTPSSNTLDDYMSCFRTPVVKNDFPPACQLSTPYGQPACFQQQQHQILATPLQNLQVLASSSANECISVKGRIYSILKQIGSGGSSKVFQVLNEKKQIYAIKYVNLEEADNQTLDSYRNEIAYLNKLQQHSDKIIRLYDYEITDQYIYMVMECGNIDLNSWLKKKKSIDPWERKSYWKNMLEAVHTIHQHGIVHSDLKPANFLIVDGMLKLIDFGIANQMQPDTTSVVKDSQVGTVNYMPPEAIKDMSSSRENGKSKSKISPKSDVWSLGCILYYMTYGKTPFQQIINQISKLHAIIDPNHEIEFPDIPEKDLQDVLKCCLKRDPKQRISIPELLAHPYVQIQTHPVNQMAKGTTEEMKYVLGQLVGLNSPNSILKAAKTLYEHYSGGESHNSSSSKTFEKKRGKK
# [15] = tested on: T6, Receptor-type tyrosine-protein kinase FLT3 (Homo sapiens), P36888 [D835Y]; conditions: at 1 µM
# T6 sequence (whole entry): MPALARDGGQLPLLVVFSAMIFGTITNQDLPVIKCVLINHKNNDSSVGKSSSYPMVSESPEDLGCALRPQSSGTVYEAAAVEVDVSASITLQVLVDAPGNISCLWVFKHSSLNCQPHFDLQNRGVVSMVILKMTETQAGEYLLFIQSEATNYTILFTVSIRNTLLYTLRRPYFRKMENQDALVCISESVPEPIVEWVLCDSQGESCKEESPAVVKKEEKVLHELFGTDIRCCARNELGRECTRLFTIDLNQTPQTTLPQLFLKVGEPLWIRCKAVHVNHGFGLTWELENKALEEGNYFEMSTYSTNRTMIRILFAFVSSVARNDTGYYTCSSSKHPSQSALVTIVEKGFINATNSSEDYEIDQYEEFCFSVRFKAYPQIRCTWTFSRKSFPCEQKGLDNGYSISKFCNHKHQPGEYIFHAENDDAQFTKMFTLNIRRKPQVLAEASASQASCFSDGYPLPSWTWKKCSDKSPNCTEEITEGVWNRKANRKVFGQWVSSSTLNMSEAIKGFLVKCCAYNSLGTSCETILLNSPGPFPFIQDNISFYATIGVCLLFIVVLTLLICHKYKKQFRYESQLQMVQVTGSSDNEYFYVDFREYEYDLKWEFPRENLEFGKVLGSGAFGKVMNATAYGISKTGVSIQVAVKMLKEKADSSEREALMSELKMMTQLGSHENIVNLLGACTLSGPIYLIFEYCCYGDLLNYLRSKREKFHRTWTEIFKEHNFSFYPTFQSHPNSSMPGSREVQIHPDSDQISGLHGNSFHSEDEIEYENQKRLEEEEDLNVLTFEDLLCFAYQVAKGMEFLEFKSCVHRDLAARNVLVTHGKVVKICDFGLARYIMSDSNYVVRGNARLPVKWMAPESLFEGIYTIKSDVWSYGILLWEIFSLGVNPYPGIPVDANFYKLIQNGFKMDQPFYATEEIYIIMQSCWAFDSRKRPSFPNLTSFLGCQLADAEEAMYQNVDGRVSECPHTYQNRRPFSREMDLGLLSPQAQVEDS
# [16] = molecular target: Vascular endothelial growth factor receptor 3 (Homo sapiens) (UniProt P35916); conditions: at 0.1 µM
# Sequence of Vascular endothelial growth factor receptor 3 (Homo sapiens) (P35916 whole entry): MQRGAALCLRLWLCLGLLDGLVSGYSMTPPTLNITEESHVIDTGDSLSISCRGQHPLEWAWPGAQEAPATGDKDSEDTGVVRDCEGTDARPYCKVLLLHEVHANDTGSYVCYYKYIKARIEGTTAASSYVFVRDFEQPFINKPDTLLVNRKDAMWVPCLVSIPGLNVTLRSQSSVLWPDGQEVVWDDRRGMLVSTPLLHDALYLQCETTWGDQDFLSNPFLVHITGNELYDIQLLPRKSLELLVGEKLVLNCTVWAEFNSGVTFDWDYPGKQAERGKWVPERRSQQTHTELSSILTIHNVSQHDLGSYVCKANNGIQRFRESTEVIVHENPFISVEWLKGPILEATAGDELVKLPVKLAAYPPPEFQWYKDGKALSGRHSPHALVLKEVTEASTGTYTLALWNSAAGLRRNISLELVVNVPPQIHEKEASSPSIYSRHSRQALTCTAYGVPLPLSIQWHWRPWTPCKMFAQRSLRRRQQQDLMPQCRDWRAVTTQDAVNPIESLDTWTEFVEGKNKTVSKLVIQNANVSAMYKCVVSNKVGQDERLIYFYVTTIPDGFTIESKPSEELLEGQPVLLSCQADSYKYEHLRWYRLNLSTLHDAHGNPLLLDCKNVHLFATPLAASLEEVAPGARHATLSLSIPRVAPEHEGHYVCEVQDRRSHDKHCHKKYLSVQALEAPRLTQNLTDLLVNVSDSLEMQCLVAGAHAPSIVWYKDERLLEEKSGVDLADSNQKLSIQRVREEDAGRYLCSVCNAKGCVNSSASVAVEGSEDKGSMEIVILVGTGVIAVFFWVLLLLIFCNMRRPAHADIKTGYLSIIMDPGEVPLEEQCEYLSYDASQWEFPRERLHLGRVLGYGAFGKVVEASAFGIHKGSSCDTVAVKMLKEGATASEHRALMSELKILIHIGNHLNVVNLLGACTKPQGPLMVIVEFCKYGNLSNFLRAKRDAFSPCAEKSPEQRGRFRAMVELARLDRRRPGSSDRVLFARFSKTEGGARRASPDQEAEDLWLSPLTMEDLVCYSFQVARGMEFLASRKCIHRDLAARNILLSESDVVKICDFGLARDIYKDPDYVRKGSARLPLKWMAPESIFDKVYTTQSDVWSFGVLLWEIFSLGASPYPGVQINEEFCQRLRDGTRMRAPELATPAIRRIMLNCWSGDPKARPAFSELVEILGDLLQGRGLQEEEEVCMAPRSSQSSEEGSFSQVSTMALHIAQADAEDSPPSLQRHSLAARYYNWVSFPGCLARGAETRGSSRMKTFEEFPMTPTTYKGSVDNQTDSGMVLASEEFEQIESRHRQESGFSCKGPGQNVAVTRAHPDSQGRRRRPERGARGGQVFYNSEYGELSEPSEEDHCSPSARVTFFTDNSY
# [17] = molecular target: Vascular endothelial growth factor receptor 3 (Homo sapiens) (UniProt P35916); conditions: at 1 µM
# [18] = molecular target: Macrophage colony-stimulating factor 1 receptor (Homo sapiens) (UniProt P07333); conditions: at 0.1 µM
# Sequence of Macrophage colony-stimulating factor 1 receptor (Homo sapiens) (P07333 whole entry): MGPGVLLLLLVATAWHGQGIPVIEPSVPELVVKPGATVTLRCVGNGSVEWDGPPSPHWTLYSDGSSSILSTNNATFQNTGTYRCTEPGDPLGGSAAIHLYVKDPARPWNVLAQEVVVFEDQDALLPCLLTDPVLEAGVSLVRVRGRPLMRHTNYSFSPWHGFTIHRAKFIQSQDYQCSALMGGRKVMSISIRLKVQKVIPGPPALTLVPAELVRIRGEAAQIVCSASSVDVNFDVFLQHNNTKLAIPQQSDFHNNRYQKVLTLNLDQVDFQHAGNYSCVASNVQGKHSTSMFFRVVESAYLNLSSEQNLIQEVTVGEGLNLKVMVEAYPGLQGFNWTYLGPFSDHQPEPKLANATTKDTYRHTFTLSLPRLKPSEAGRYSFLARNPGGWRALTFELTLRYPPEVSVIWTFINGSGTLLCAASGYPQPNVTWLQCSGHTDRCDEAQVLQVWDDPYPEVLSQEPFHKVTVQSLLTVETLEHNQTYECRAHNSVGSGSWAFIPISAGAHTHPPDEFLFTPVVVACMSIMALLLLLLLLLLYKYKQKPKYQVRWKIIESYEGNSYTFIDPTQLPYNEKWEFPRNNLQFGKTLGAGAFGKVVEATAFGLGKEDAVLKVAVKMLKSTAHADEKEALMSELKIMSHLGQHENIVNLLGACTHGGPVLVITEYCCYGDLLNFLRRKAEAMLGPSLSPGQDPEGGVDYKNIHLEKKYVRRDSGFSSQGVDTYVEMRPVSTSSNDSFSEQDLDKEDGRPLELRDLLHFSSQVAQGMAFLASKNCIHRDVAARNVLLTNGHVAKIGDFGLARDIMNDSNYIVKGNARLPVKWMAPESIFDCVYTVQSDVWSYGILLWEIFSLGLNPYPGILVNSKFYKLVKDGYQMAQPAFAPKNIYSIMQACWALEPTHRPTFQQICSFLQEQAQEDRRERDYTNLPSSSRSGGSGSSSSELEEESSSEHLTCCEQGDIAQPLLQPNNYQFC
# [19] = molecular target: Macrophage colony-stimulating factor 1 receptor (Homo sapiens) (UniProt P07333); conditions: at 1 µM
# [20] = molecular target: Tyrosine-protein kinase Fyn (Homo sapiens) (UniProt P06241); conditions: at 0.1 µM
# Sequence of Tyrosine-protein kinase Fyn (Homo sapiens) (P06241 2-537 limits assumed): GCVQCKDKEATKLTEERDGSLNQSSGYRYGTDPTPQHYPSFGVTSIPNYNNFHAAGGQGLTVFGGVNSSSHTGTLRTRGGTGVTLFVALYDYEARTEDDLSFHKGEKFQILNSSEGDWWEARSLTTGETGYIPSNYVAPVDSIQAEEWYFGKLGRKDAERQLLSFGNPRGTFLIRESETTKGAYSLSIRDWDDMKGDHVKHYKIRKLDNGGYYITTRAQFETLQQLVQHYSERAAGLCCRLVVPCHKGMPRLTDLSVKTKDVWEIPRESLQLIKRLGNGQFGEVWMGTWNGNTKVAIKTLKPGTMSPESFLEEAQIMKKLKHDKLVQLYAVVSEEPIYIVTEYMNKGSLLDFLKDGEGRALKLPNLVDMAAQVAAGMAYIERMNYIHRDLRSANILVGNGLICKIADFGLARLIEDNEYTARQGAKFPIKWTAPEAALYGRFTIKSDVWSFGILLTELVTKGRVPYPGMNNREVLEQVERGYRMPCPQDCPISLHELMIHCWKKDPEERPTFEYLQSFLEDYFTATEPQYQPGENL
structure (smiles),measurement,setting,value
COc1cc2ncnc(Nc3ccc4c(cnn4Cc4ccccc4)c3)c2cc1OC,inhibition,[1],4.31%
same,inhibition,[2],1.6%
same,inhibition,[3],0.76%
same,inhibition,[4],2.52%
same,inhibition,[5],-2.69%
same,inhibition,[6],9.32%
same,inhibition,[7],3.49%
same,inhibition,[8],0.26%
same,inhibition,[9],6.18%
same,inhibition,[10],6.67%
same,inhibition,[11],8.26%
same,inhibition,[12],3.61%
same,inhibition,[13],3.2%
same,inhibition,[14],10.4%
same,inhibition,[15],2.33%
same,inhibition,[16],4.91%
same,inhibition,[17],15%
same,inhibition,[18],-1.86%
same,inhibition,[19],3.16%
same,inhibition,[20],7.78%
